Here are results for 29 molecules from the supplement of paper PMC12632987.

In all, about 1,800 sequences were measured (“median log2 fold change of GCK-ALFA target abundance (FLAG IP / Myc IP barcode read proportion)”: median about 0.14, lowest 2% from about -0.84 on). This excerpt belongs to a sample that is enriched for the lowest values.

To fix the notation:
T1: TRAF2, Q12933
T1 chain: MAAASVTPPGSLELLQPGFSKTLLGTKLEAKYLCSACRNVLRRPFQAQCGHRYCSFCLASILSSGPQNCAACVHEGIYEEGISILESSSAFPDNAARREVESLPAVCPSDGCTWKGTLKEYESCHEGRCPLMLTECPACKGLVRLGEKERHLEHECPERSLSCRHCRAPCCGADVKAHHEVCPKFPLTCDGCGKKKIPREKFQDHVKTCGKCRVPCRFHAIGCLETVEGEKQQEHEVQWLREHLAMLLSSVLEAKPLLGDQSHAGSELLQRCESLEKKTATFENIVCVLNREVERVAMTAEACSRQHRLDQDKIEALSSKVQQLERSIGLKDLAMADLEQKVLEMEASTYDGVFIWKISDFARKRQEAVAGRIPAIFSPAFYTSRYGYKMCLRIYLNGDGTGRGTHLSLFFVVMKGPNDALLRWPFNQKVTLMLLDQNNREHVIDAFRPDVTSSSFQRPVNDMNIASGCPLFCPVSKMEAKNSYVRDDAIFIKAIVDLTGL

B1: traf2_out_20_3_2058 (protein)
chain: SELDEEIEKKTKELEKKLAELAKLLPPEEAAELAKAWAEVKKAAKEGLEEFLIAVSKLRRLLLELSEEARARGDEKTAKLLEEAAEIAQEIAHLIYKKIE
B2: traf2_out_1_158_906 (protein)
chain: STAVNTLYAVATSIADVYAELAKERGLEKAAALLEKLKEDIKELYEKNKNASLEEFAKKVLELIEEKEKESESLPEEDKALVDIAFRQIKSGVEQVVKLA
B3: traf2_out_16_177_1453 (protein)
chain: ELDRLMDRLVILSELRRAALLAVEGRGDEYREHLARARELAEEAGDEEALALADRIEALIAENTPEAKEELKKLAEELQKEAQKLALEAEKLIKERAKEE
B4: traf2_out_11_169_827 (protein)
chain: EEAEKNRKINDKALELEDKAKKEFKEFVLKLAKEDGLDVEEIKKIFEENKNKSLSAQAAAVIEYFKSKGKEEAAKKVLEKYEELKEKINKEVTAFIKELE
B5: traf2_out_11_155_748 (protein)
chain: EERRKLLQEMNDKITELFDKAREEALKIAEEAAKKHPEHAEEIKKKIEETKGFSYRSFILSMIELFEELGLEEEAKKLKELLEKTQKEANKIVQETEKKL
B6: traf2_out_20_3_2118 (protein)
chain: EELEEELEKELEEALKLLKEAAKLADKKTAKKLEKLAKRLKESRKLSPSDRLVVVSEVRREVRRLRLEAEKKGDKKLAKVLDEAAEELNRAANLLMKIIE
B7: traf2_out_13_95_1130 (protein)
chain: SRETAEKIMEIADEMLDKVLEILKELLKKFEKAGVGVEEIKEAIYLAEHQSINEAIKLLEELAKKYPEFKEELNKAIEEIKKLRREAGKKVAEILKEEKE
B8: traf2_out_11_79_936 (protein)
chain: EEKRQELLKKLEEALKLLKELLEKMKAGTISEEERKEMLDEIERLLQRAAQLALELGLSDTLVEISEAKRHVRLAYSGDLEALEKAIKELEEAIKLVEEA
B9: traf2_out_17_162_1640 (protein)
chain: SPVEEFKERVEKELKELEKRVEELEEKSKKIDEYSKEELSDLIVEASEVKRRARELKQEVLAAKDLIPEEERARILKRLEEIIERAQRIAQKFYDKYLSL
B10: traf2_out_13_95_1105 (protein)
chain: SAETAEKIMEVADEMLEKSEKLLEELLKIAKEKGKLVEEVQEALDLARYRSINEAIHKLKELAKKYPEFKEEFEATIKELEELKREAGRKVAEILKEEKE
B11: traf2_out_13_95_1154 (protein)
chain: SKELAEKIMEIADKMLDKSKEILKELLEIAKKKGKLEEEVQEALYLAETRSINEAIHKLKELAKKYPEFKEELEKAIKELEELKREAGKEVAKLIKEEKE
B12: traf2_out_13_95_1160 (protein)
chain: SKELAKKIMEIADEMLDESEKILEELLKIAKEKGKLEKEVQEALDLARYRSINEAIHKLEELAKKYPEFKEEFEKAIKKLKELKREAGKKVAKLIKEEEE
B13: traf2_out_17_162_1603 (protein)
chain: SSLEKKKEELLKKKEELKEELKRLTEKLKNIEKLSKEELSDLLVEASEKKREALEALEKIEELKDELDPEEYEKLSTEFEELAEEFQRIANKFYKELEKK
B14: traf2_out_6_156_2407 (protein)
chain: MVEEIFEEAMKEIKELIKKLSEASEEKKISYISKIAGTFYRALQRLREAGASVEELEEFIKRMMEKIKEWLDEEGLPEDIKNLILSSLKAVGDVALEEAK
B15: traf2_out_17_162_1641 (protein)
chain: SAAEELRKRLLEELERLEKELKELEEKSKKIDEYTKEELSDLIVEASEARRRARELIEEVDRNRSLLDPEEYEELKKRLEEIAERLNRIAQKFYDKYLEL
B16: traf2_out_17_162_1479 (protein)
chain: MSIEEKVERLERELEELEEEARRLREELERLEEKSKEEITDLLVEVSEARRRALELAEEFEELAPEIGEEKARELADRAREIAEELQRIANEIYKELEKK
B17: traf2_out_17_60_1760 (protein)
chain: GPEERKKELAEEARRKIEEARRLVEEVRKKLEAGTLTADEAMDYLVELSEKRRELRRLAEELRAEGPEFEPLIEELERAIEEVERTMNEVGKELERLLAA
B18: traf2_out_6_3_2512 (protein)
chain: EEEEERKRNEEALEEAAEMSLETIKIAAETTLKELEKAVEDPNATETDFLAYKSSLNLLLEIMKKHAEKHPEEKEEAEKFIEEMKKKLEELEKEWKKKRA
B19: traf2_out_20_3_2213 (protein)
chain: DELVAAVREQLAKIRELLEQARPRLAPEDYARLNALLARAEEALETDPSDALVALSELRRALLELAERARAAGDEELAKLLEEAAEAANKAANLVMQLLE
B20: traf2_out_17_162_1579 (protein)
chain: SELEEKLKELEEKLKELEKELKRFKEELKNLENKSKEELTDLLVEVSEARREALQLAEELKKLEKEIGEEKAKELIEKAEEIAEEFQRIANEIYKELLKK
B21: traf2_out_6_156_2416 (protein)
chain: MVEEILKEALEKVKELIKELAKAPESKKIQYISKIAGTAYRALQKLREAGASLEEIEEFAKRFLEETKKLAKEAGLPEDTINLLLSALQAVFDVAIAEAK
B22: traf2_out_6_3_2523 (protein)
chain: SEESLREDARRVLEGMGITTAEQLRRLVRAEVNAVRRLVSRPDTDEADLAGAESVLALAEAVVDVAAEELPDLTEEQVAELRALIEEARKLVEEKRAELA
B23: traf2_out_17_178_1720 (protein)
chain: SKEEYRKKISELTDKLIDLAEAAAARLLALARAEGTLSPEELAALEAARRRGSPNDTLALMRRVAPRLRSAAEAEALLADFEAQSKALAKEIAELYEKYE
B24: traf2_out_13_95_1103 (protein)
chain: SEETAKKIMEVADKMLDKVEELLEKLLEKAKKAGKLEEEIEKALHLARYQSINEAIHLLKELAKKYPEFKEELEETIKEIEALRKQAGKEVAKIIKEEKE
B25: traf2_out_13_95_1096 (protein)
chain: SKELAEKIMEIADKMLDEVEKLLEELLKEAKKAGKLEEEVTEALNLARYRSINEAIHLLEELAKKHPEFKELYEKTIKEIKEIIKEAGKEVAKLIKEEKE
B26: traf2_out_6_3_2524 (protein)
chain: SEESLRADARKILEGMGITTAEQLRTLVTAEVNAVRQLVSRPDTDRADLAGARSVLALSRAIVDVAAETLPDLTPEQVAALRALIAAAEELIAAREAELA
B27: traf2_out_16_104_1376 (protein)
chain: SAATDAAFQAIIARLEAIAERAQRLANELMKLYEKASPEEKEKISDALVEVSELRRRALAAAEAVRQAQAAGGDLAEAQATLAELEARLAEAEARVEELK
B28: traf2_out_11_169_872 (protein)
chain: KEAEKNRKLNDFALELNDEAKEKLKEFALKLAKELGLDVEEVKKIFEENKNKSLSAVAAALIKYFKEKGKEDAAAKIEKKYEELKEEINKKTSEKIKELE
B29: traf2_out_3_89_2287 (protein)
chain: SEEREKKIEELRRIIDRYLKGFEKSARRVAKEMLEEGYSLDTLEGVLNASKTALVEEIRRLAKERGLSEEDIKELVEEATKRLDEIVDKILEEAKKARAE

In this experiment the target is T1, TRAF2, Q12933. The experiment can be described thus: median log2 fold change of GCK-ALFA target abundance (FLAG IP / Myc IP barcode read proportion) (log2 ratio); each designed protein is fused to an ALFA-tag nanobody in HEK293 cells to bring the named protein to FLAG-tagged glucokinase (GCK); Myc marks an untargeted standard; higher = target protein stabilised (more abundant). Conditions: target protein: 3xFLAG-MCP-GCK-ALFA reporter; HEK293 landing pad (RPLP). The gist of the method:
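Binders fused to an ALFA nanobody were recombined as a library into HEK293 landing-pad cells, which were induced with 2 μg mL^−1 doxycycline and then transfected to express a FLAG-tagged target and a Myc-tagged standard. After 48 h, circular RNA barcodes recovered by anti-FLAG and anti-Myc immunoprecipitation of lysates were reverse transcribed, amplified and sequenced. Each binder's target abundance is the median log2 ratio of FLAG to Myc barcode read proportions, from barcodes present at ≥10^−7 in both replicates, binders carrying ≥3 barcodes per replicate, a 10^−6 pseudocount and pooled replicates.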
For the molecule B1, the “median log2 fold change” value was found to be 0.144. Turning to B2, the “median log2 fold change” value was found to be 0.0998. B3: the “median log2 fold change” value was -0.267. Under B4 stands -0.542; under B5, 0.302; under B6, 0.107. Then B7, with -0.433; and B8, with 0.397; and B9, with 0.0147.

For the molecule B10, the “median log2 fold change” value is -0.477. Then B11, with -0.148; and B12, with -1.21; and B13, with 0.253. Then B14, with 0.175; and B15, with 0.177; and B16, with 0.0731. Turning to B17, the “median log2 fold change” value stood at 0.112. With B18, the “median log2 fold change” value was determined as 0.417. Under B19 stands 0.129; under B20, 0.462. Under B21 stands -0.0768. Turning to B22, the “median log2 fold change” value is -0.222. For the molecule B23, the “median log2 fold change” value turned out to be 0.2.

With B24, the “median log2 fold change” value was -1.3.

Take B25: the “median log2 fold change” value was -0.702.

As to B26, the “median log2 fold change” value was -0.125. Under B27 stands 0.417; under B28, 0.289; under B29, -0.239.
